Source: paper PMC7862700, “An all-to-all approach to the identification of sequence-specific readers for epigenetic DNA modifications on cytosine”

Assays:
Assay in all cases: DAPPL (digital affinity profiling via proximity ligation, sequencing); 10 mM Tris-HCl pH 7.5, 50 mM NaCl, 1 mM DTT, 4% glycerol, room temperature, 30 min; GST-TFs on glutathione beads, 16-mer random dsDNA library, 0.1% formaldehyde crosslink after washing; high values mean tight binding
Conditions in all cases: protein: recombinant; tags: N-terminal GST; dsDNA, one strand shown
[1] = target: T1, ETV2 (Homo sapiens, UniProt O00321 1-342)
T1 sequence: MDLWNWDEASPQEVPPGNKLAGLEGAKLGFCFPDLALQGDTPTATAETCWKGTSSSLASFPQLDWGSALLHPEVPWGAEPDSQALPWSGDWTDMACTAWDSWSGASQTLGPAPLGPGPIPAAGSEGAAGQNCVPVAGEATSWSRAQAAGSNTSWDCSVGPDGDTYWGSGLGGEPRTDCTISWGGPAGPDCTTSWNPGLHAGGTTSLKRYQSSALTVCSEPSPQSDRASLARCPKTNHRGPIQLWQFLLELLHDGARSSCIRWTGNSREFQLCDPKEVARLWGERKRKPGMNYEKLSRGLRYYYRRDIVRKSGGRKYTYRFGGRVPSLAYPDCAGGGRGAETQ
Summary of the method: (§1)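 Sequencing on an Illumina NextSeq500 followed washing, crosslinking with 0.1% formaldehyde, proximity ligation (BsaI/T4 ligase, 1 h, 37 °C) and PCR amplification of pools that had been incubated for 30 min at room temperature with 200 nmole of a random double-stranded 16-mer DNA library in Tris/NaCl/DTT/glycerol buffer. Each pool held DNA-barcoded human transcription factors, expressed in yeast as GST fusions and captured on glutathione beads, plus a tag-only sample. Binding signal is a hexamer's read frequency for a factor divided by its frequency in the tag-only sample.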

[2] = target: T2, ELF3 (Homo sapiens, UniProt P78545 1-371)
T2 sequence: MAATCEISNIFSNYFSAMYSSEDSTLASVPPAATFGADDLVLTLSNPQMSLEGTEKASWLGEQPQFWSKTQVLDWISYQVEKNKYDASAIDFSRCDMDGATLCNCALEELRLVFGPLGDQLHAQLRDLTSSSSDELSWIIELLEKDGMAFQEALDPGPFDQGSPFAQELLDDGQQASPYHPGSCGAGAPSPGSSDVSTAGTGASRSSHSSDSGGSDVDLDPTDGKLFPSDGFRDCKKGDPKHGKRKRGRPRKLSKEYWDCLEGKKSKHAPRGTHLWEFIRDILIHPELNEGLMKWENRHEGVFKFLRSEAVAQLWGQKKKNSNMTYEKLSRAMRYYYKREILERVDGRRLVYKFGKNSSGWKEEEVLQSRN
Summary of the method: as §1

[3] = target: ETV1 (Homo sapiens, UniProt P50549 1-477)
Chain of ETV1 (P50549 whole entry): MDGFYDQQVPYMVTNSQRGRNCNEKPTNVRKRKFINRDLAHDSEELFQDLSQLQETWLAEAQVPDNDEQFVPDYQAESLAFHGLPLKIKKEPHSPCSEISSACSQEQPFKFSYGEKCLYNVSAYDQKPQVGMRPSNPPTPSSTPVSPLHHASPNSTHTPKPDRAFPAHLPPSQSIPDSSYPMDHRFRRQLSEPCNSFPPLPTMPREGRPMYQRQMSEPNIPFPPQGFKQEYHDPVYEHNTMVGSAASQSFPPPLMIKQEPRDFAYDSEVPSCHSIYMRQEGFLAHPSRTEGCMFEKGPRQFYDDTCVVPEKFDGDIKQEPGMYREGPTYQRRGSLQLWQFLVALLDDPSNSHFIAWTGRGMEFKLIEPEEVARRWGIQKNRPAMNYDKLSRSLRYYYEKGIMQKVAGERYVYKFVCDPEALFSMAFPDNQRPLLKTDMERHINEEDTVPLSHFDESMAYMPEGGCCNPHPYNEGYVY
Summary of the method: as §1

[4] = target: T3, ERF (Homo sapiens, UniProt P50548 1-548)
T3 sequence: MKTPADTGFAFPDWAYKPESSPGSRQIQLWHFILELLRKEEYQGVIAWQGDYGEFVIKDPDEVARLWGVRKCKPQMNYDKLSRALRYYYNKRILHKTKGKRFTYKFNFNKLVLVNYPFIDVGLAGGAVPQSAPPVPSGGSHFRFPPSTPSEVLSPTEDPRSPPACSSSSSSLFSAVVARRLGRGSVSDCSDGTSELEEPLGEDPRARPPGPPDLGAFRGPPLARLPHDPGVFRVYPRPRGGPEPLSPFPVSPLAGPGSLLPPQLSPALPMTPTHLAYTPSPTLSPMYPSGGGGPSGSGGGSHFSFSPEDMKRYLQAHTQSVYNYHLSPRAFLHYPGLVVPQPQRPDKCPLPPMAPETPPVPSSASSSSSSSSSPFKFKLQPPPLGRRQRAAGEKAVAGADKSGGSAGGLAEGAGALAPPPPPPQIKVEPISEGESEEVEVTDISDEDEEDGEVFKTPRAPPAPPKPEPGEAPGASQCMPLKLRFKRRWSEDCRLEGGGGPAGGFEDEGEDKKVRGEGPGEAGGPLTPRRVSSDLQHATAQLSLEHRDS
Summary of the method: as §1

[5] = target: T4, ETV3L (Homo sapiens, UniProt Q6ZN32 1-361)
T4 sequence: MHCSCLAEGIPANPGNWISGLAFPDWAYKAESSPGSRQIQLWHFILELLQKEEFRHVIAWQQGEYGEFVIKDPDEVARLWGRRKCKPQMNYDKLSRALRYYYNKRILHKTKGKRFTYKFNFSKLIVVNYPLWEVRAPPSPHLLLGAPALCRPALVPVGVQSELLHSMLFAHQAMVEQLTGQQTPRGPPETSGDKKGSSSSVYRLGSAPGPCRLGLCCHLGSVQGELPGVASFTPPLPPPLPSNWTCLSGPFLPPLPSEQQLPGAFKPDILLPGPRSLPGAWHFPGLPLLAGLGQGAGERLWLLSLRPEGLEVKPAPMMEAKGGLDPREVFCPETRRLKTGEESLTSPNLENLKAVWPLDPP
Summary of the method: as §1

[6] = target: T5, ETS2 (Homo sapiens, UniProt P15036 1-469)
T5 sequence: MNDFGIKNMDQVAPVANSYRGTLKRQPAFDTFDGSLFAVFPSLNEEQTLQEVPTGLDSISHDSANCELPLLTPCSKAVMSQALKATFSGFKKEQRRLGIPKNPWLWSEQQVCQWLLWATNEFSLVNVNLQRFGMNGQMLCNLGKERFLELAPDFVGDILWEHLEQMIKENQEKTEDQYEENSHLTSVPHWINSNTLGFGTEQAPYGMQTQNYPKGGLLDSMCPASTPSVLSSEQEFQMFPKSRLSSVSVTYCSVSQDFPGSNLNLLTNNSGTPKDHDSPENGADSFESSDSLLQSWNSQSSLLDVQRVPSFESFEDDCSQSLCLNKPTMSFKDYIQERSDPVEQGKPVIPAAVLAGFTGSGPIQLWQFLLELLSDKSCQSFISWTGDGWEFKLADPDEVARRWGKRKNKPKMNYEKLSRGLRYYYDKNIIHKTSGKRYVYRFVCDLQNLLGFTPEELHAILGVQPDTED
Summary of the method: as §1

[7] = target: T6, SPDEF (Homo sapiens, UniProt O95238 1-335)
T6 sequence: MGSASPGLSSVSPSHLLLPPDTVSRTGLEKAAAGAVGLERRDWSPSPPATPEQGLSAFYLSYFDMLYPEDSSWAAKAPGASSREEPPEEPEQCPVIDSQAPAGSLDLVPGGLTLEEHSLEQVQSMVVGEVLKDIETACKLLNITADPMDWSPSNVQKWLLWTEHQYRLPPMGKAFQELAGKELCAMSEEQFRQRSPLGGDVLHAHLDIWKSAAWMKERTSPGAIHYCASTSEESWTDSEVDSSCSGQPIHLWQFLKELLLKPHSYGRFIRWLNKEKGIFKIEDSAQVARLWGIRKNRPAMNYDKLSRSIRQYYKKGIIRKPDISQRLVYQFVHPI
Summary of the method: as §1

[8] = target: T7, ETV7 (Homo sapiens, UniProt Q9Y603 1-341)
T7 sequence: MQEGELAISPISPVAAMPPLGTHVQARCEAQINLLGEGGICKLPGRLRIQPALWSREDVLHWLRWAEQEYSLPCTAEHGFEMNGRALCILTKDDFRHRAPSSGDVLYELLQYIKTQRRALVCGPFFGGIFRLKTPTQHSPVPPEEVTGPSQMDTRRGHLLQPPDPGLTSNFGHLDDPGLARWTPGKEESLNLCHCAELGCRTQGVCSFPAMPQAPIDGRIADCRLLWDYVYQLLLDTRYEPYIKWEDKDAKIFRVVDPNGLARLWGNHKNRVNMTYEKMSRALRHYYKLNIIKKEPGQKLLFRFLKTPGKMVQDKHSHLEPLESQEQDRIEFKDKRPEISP
Summary of the method: as §1

[9] = target: T8, ETV3 (Homo sapiens, UniProt P41162-2 1-143)
T8 sequence: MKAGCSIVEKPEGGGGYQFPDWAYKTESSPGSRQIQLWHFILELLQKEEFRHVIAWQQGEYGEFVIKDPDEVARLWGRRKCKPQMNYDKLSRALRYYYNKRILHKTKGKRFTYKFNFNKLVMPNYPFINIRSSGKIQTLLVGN
Summary of the method: as §1

[10] = target: ETV6 (Homo sapiens, UniProt P41212 1-452)
Chain of ETV6 (P41212 whole entry): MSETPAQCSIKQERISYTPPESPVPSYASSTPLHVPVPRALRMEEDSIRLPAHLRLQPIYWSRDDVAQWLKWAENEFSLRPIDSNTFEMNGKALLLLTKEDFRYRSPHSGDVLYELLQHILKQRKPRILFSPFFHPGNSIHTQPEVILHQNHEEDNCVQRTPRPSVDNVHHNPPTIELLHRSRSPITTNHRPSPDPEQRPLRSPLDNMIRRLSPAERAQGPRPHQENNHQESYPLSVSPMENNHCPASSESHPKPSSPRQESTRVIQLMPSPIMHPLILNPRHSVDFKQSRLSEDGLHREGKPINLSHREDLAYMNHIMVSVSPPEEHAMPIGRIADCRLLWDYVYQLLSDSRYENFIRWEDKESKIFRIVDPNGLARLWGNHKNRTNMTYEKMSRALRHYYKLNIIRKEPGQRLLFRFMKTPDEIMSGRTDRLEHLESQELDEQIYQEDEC
Summary of the method: as §1

CCCCCC
binding signal [1]: 1.26 fold enrichment (6-mer frequency, TF over GST control)
binding signal [2]: 1.28 fold enrichment (6-mer frequency, TF over GST control)
binding signal [3]: 1.11 fold enrichment (6-mer frequency, TF over GST control)
binding signal [4]: 1.05 fold enrichment (6-mer frequency, TF over GST control)
binding signal [5]: 1.07 fold enrichment (6-mer frequency, TF over GST control)
binding signal [6]: 1.1 fold enrichment (6-mer frequency, TF over GST control)
binding signal [7]: 1.08 fold enrichment (6-mer frequency, TF over GST control)
binding signal [8]: 1.13 fold enrichment (6-mer frequency, TF over GST control)
binding signal [9]: 1.14 fold enrichment (6-mer frequency, TF over GST control)
binding signal [10]: 1.06 fold enrichment (6-mer frequency, TF over GST control)
